TGFb SMAD3 inh: blocks TGF-b signaling; 410,000 compounds, 1.2% hits; HepG2 CAGA-GFP TGF-b/SMAD3 reporter, GFP fluorescence, 18 h; TGF-beta stimulated, 500 pg/mL final; AID 588855; Potency, µM (series often up to 46.1 µM), inactives show top-dose activity, negative = inhibition, actives largely listed as inhibitors; note: % is set by controls: 0 for no effect and ±100 for the full control effect; nearly all actives have a fitted effect of over 65% in size
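HEPG2 CAGA-GFP reporter cells (1000/well, DMEM with 1% FBS) received compounds, then recombinant TGF-beta at 500 pg/mL final for 18 hours at 37 degrees C. Per-cell GFP summed per well was normalised to unstimulated and stimulated DMSO controls before curve fitting.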
HepG2 viability: HepG2 cytotoxicity, counter-screen for TGF-b inhibitors; HepG2 CAGA-GFP viability, ATP luminescence, 18 h; Potency, µM (doses to about 46.1 µM), for inactives: at the top dose activity change, negative = cytotoxicity, usual class: cytotoxic; 410,000 compounds, 0.76% hits
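HepG2 CAGA-GFP cells (1000/well, DMEM with 1% FBS) received compound, then TGF-beta at 500 pg/mL final, and were incubated 18 hours at 37 degrees C. Viability was read by CellTiter-Glo luminescence. Media-only wells were set as complete cell-killing and DMSO as no toxicity.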
KB-3-1 cytotox: kills parental KB-3-1 adenocarcinoma cells; KB-3-1 viability, CellTiter-Glo ATP luminescence, 72 h; 400,000 compounds, 1.4% hits; Potency, µM (doses to about 46.1 µM), most hits filed as cytotoxic; note: % is set by controls: 0 for no effect and ±100 for the full control effect; nearly all actives have a fitted effect of over 60% in size
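Using CellTiter-Glo luminescence, growth of non-resistant KB-3-1 adenocarcinoma cells is assessed 72 h after pin-tool compound addition at 37 °C. Normalized responses across the concentration series yield fitted curves.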
HT1080 IDH1KD tx: toxicity to HT-1080 IDH1 knockdown cells (counter line); Potency, µM (series often up to 46.1 µM), inactives show at the top dose activity, negative = toxicity, hits mostly cytotoxic; 360,000 compounds, 2% hits; HT-1080 IDH1 knockdown viability, ATP luminescence, 48 h;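 note: 0% = DMSO wells and -100% = cell-free medium wells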
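IDH1KD HT-1080 cells, 750/well, RPMI + 5% FBS; compound pinned after 2 h settling; 48 h, 37 °C; CellTiter-Glo luminescence; % activity normalised to DMSO and no-cell wells; curves fitted, classed by r2 and efficacy.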
HT1080NT lethal: kills 2HG-producing HT-1080-NT fibrosarcoma cells. 360,000 compounds, 1.6% hits. HT-1080-NT fibrosarcoma viability, CellTiter-Glo ATP luminescence, 48 h. Potency, µM (doses to about 46.1 µM), without a hit: top-dose activity, negative = less viability, actives largely listed as cytotoxic. AID 686970;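 note: NT is the 2HG producing partner of a matched IDH1 knockdown line; 0% = DMSO-treated cells and -100% = media-only wells without cells; nearly all actives have a fitted effect of over 55% in size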
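HT-1080-NT fibrosarcoma cells (2HG-overproducing), 750 cells/well in RPMI with 5% FBS, dosed after 2 h and incubated 48 h at 37C. CellTiter-Glo luminescence normalized to DMSO and no-cell wells; concentration-response curves fitted and classed.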
KB-V1 cytotox: kills drug-selected multidrug resistant KB-V1 cells | KB-V1 MDR cells viability, CellTiter-Glo, 72 h | Potency, µM (titrated, usually from 46.1 µM), hits mostly cytotoxic | 400,000 compounds, 3.4% hits; note: % is set by controls: 0 for no effect and ±100 for the full control effect; nearly all actives have a fitted effect of over 60% in size
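Following 72 h at 37 degrees C with compound, KB-V1 cell viability was read by CellTiter-Glo luminescence, medium being phenol-red-free DMEM plus 10% FBS; concentration-response parameters came from normalized, curve-fitted qHTS data.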
* hit, by the source's call; i = inactive; ? = inconclusive; . = no result shown. Only some compounds are listed: those with a hit (about 6.6% of all), similar ones and a draw of the others. Calls come from the whole dose curve; as a rule, active = well fitted curve in the direction sought with a large enough effect; inconclusive = small, poorly fitted or top-dose-only effect, or another doubt; inactive = no such curve, though single readings can be large; an effect the other way counts as inactive or inconclusive. Potency is the fitted concentration of half-maximal effect.

SMILES	TGFb SMAD3 inh	HepG2 viability	KB-3-1 cytotox	HT1080 IDH1KD tx	HT1080NT lethal	KB-V1 cytotox
Brc1ccc(-[n+]2c(-c3ccccc3)cc(-c3ccccc3)cc2-c2ccccc2)cc1	?	-38.8%	?	13µM*	16.4µM*	i
Cc1cc(C)c(C(=O)CSc2n[nH]c(=O)n2C2CC2)cc1C	-17.1%	-26.1%	i	31.6µM*	-16.3%	i
Cc1cc(C(=O)OCC(=O)Nc2cccc(F)c2)c(C)n1C1CC1	-5.5%	0.1%	i	0.0%	0.2%	i
CCCCC(=O)Nc1c(C(=O)N2CCN(c3ccccc3F)CC2)oc2ccccc12	?	-24.7%	i	.	.	?
Clc1ccc(COC(Cn2ccnc2)c2ccc(Cl)cc2Cl)cc1 (stereo unspecified)	?	-94.5%	?	14.6µM*	?	?
Oc1ccccc1-[n+]1c(-c2ccccc2)cc(-c2ccccc2)cc1-c1ccccc1	?	-39.6%	?	?	14.6µM*	i
O=C(COc1ccccc1F)N1CCN(Cc2cc(=O)n3nc(-c4ccccc4Cl)sc3n2)CC1	-9.6%	-4.1%	i	.	.	i
CCOC(=O)C12C(=O)OCC1C2c1ccccc1 (stereo unspecified)	.	.	?	15.9%	21.6%	i
COC(=O)C1=C(c2cc3ccccc3o2)C[C@@H]2CC[C@H]1N2C(=O)NCc1ccc(C(F)(F)F)cc1	2.8%	-21.0%	?	?	20.6µM*	?
O=c1[nH]c2ccccc2n1C1CCN(C(CCc2ccccc2)c2nnnn2C2CCCCC2)CC1 (stereo unspecified)	?	-6.9%	?	15.9%	9.0%	?
Cc1ccc(OCC(=O)N2CCN(CCc3ccncc3)CC2)cc1C	-9.6%	-28.6%	i	.	.	i
O=C(Nc1ccc(Cl)c(Cl)c1)c1ccco1	-21.7%	-0.6%	i	-21.5%	-5.0%	i
COC(=O)C1=C(c2ccc(-c3ccccc3)c(F)c2)C[C@@H]2CC[C@H]1N2C(=O)N1CCc2cc(OC)c(OC)cc2C1	-28.0%	-12.6%	?	-16.4%	-7.2%	?
O=C(CCCCCCCCCCC(=O)NCc1cccnc1)NCc1cccnc1	6.1%	-15.5%	?	4.61µM*	?	?
O=C(O)c1ccc(-[n+]2c(-c3ccccc3)cc(-c3ccccc3)cc2-c2ccccc2)cc1	24.0%	21.0%	i	15.6%	6.2%	i
CC1CCN(c2nc(-c3ccc(F)cc3)cc(C(F)(F)F)n2)CC1	7.0%	-2.6%	i	13.8%	15.8%	i
COc1cc(/C=C/c2nc3ccccc3c(=O)n2-c2ccc(O)cc2)ccc1O	?	-110.7%	?	18.4µM*	16.4µM*	?
C=C1CCN(C(CC(C)C)C(=O)Nc2ccc(OC)cc2)S(=O)(=O)c2ccccc21 (stereo unspecified)	?	-17.1%	.	.	.	.
O=C(NCCN1CCC(n2c(=O)[nH]c3ccccc32)CC1)c1ccc2ccccc2c1	.	.	?	?	-74.8%	?
COC(=O)C1=C(c2ccc(-c3ccccc3)c(F)c2)C[C@@H]2CC[C@H]1N2C(=O)N1CCOCC1	-21.4%	-12.1%	18.4µM*	-6.5%	-7.6%	i
COc1ccc(/C=C/C(=O)c2c(O)n(CCC3=CCCCC3)c(=O)[nH]c2=O)cc1	-1.6%	-12.2%	20.6µM*	-9.4%	-6.6%	10.3µM*
CCc1cccc(CC)c1NC(=O)Cn1c(-c2ccc(F)cc2)noc1=O	-17.6%	-17.8%	i	14.5%	-1.3%	i
COc1ccc(Cl)cc1NC(=O)CN1C(=O)CN=C(c2ccccc2)c2cc(Cl)ccc21	?	-23.7%	?	.	.	?
C=C1CCN([C@@H](CC(C)C)C(=O)Nc2ccc(OC)cc2)S(=O)(=O)c2ccccc21	5.7%	-11.2%	i	1.7%	-2.1%	i
O=c1[nH]c2ccccc2n1C1CCN(C(c2cc3ccccc3o2)c2nnnn2-c2ccc3c(c2)OCCO3)CC1 (stereo unspecified)	-20.9%	-15.4%	?	18.4µM*	?	?
SMILES	TGFb SMAD3 inh	HepG2 viability	KB-3-1 cytotox	HT1080 IDH1KD tx	HT1080NT lethal	KB-V1 cytotox
CC1(C(=O)O)CCC2(C)CCC3(C)C(=CC(=O)C4C5(C)CCC(=O)C(C)(C)C5CCC43C)C2C1 (stereo unspecified)	-9.1%	-49.6%	i	-5.0%	1.4%	i
CC/C(=N\NC(=S)Nc1ccccc1)c1c(O)[nH]c(=O)[nH]c1=O	-8.2%	6.1%	i	16.8%	8.5%	i
O=[N+]([O-])c1ccc(Cl)c([N+](=O)[O-])c1	5.01µM*	7.08µM*	?	18.4µM*	5.17µM*	16.4µM*
CC(=NCc1cccnc1)c1c(O)n(C2CCCCC2)c(=O)[nH]c1=O	-11.0%	-14.1%	i	-3.5%	?	18.4µM*
CC1CCCN(CCCNC(=O)c2ccc3c(c2)N(Cc2cccc(Cl)c2)C(=O)c2ccccc2S3=O)C1 (stereo unspecified)	17.8µM*	12.6µM*	i	?	-24.5%	i
C[n+]1c(-c2ccccc2)cc(CCCCc2cc(-c3ccccc3)[n+](C)c(-c3ccccc3)c2)cc1-c1ccccc1	0.0%	-22.0%	?	?	?	i
CCc1ccc(NC(=O)Cn2c(=O)oc3cc(S(=O)(=O)NCc4ccccc4)ccc32)cc1	-21.9%	-39.1%	i	.	.	?
CCOC(=O)[C@]12Cc3ccc(C)cc3[C@H]1N(C1CCCCC1)C(=O)c1cc(OC)ccc12	.	.	?	3.26µM*	4.11µM*	4.61µM*
COC(=O)C1=C(c2ccc(-c3ccccc3)c(F)c2)C[C@@H]2CC[C@H]1N2C(=O)N1CCCCC1	?	-5.5%	i	20.6µM*	?	?
Cc1ccc(S(=O)(=O)N2CCCCC2)cc1NC(=O)CSc1ncnc2ccccc12	?	16.9%	i	-2.7%	-1.9%	16.4µM*
CCOP(=O)(OCC)c1cccc(P(=O)(c2ccccc2)c2ccccc2)c1O	-5.1%	-5.7%	i	-7.4%	?	i
